The list is not random: actives were taken first. Their share in the collection is about 6.5%.
VACV mCherry inh: vaccinia inhibition (mCherry reporter) | Vaccinia virus mCherry reporter infection, fluorescence | Potency, µM (titrated, usually from 36.5 µM), for inactives: at the top dose activity change, negative = inhibition, usual class: inhibitors | 310,000 compounds, 0.63% hits | AID 720579; calls by dose curve; tested in A549 cells; further: potency means the concentration at half of the fitted maximal effect; nearly all actives have a fitted effect of over 35% in size
VACV Venus inh: vaccinia inhibition (Venus reporter); Vaccinia virus Venus reporter expression, fluorescence; Potency, µM (doses to about 36.5 µM), inactives show top-dose activity change, negative = inhibition, actives largely listed as inhibitors; 330,000 compounds, 0.46% hits; AID 720580; calls by dose curve; tested in A549 cells; further: potency means the concentration at half of the fitted maximal effect; nearly all actives have a fitted effect of over 30% in size
HCMV inh: human cytomegalovirus inhibition; HFF cells, HCMV-luciferase reporter, 72 h; active compounds read low; activity change, negative = inhibition, % at 57.5 µM; 410,000 compounds, 4.5% hits; AID 1259415; in the data active means activity change below about -60%; inconclusive means no clear call, values can overlap the other calls; inactive means above about -39%
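Screen run at 2 compound doses on HFFs infected with reporter HCMV, MOI 1 PFU/cell. Luciferase activity from cell lysates at 72 h post infection gave inhibition relative to buffer-only and Salinomycin wells.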
FMDV antiviral: blocks foot and mouth disease virus; AID 1159524; Potency, µM (series often up to 57.9 µM), for inactives: top-dose activity change, negative = inhibition, most hits filed as inhibitors; 410,000 compounds, 1.2% hits; FMDV antiviral cell-based qHTS; calls by dose curve; tested in HEK293T cells; further: read-out not given here; potency means the concentration at half of the fitted maximal effect; nearly all actives have a fitted effect of over 45% in size
MARV entry inh: Marburg virus entry inhibition. Marburg virus pseudotyped entry inhibition, cell reporter. Potency, µM (top dose mostly 37.8 µM), inactives show at the highest dose activity change, negative = inhibition, usual class: inhibitors. 300,000 compounds, 1.8% hits; calls by dose curve; tested in HEK293 cells; further: potency means the concentration at half of the fitted maximal effect
LASV entry inh: Lassa virus entry inhibition. Potency, µM (doses to about 37.9 µM), for inactives: at the top dose activity change, negative = inhibition, hits mostly inhibitors. 300,000 compounds, 1.2% hits. Lassa virus pseudotype entry inhibition, cell reporter; calls by dose curve; tested in HEK293 cells; further: potency means the concentration at half of the fitted maximal effect; nearly all actives have a fitted effect of over 50% in size
Numbers without * were called inactive; i = inactive; ? = inconclusive; . = not tested or not shown; [ ] = remark or other dose. On the % scale 0 is the no-effect control and ±100 the full control effect.

SMILES	VACV mCherry inh	VACV Venus inh	HCMV inh	FMDV antiviral	MARV entry inh	LASV entry inh
Cc1cc(C)c2c(n1)nn1c(C)c(CCC(=O)Nc3cccc(C)c3C)c(C)nc21	3%	0%	5	-27%	19%[46.1 µM]	6%[46.1 µM]
COC(=O)C(Nc1cc(OC)ccc1OC)(c1ccccc1)C(Nc1cc(OC)ccc1OC)c1ccc(C(F)(F)F)cc1 (centres undefined)	.	.	-32	.	.	.
COc1ccc(NC(=O)C[C@H]2C(=O)N(CCc3ccccc3)C[C@@H]2Cc2ccccc2)cc1	-5%	-13%	20	-18%	.	16µM*
CCC1CN(C(=O)N2CCC(C(=O)NCCCc3ccccc3)CC2)c2cc(C)ccc2O1 (centres undefined)	-2%	-11%	-16	?	.	?
Cc1ccc(C)n1C1C(=O)N(Cc2ccc(C(C)C)cc2)c2ccc(F)cc21 (centres undefined)	.	.	27	.	.	.
c1ccc(Cc2nnc3sc(-c4cccnc4)nn23)cc1	.	.	-63*	20%	20%	-24%
Cc1cc(C)c2nccc(/C=C/c3ccc(N(C)C)cc3)c2c1	-22%	-10%	.	.	.	.
CCOc1ccc(OCC)c(NC(=O)c2nnn(CC(=O)Nc3cc(Cl)ccc3OC)c2N)c1	-22%	-20%	-18	-28%	-12%[46.1 µM]	-2%[46.1 µM]
CC(=O)Oc1ccc(CC(C(=O)O)N2C(=O)c3ccccc3C2=O)cc1 (centres undefined)	-4%	-4%	-17	-5%	10%[46.1 µM]	11%[46.1 µM]
CCCCN(C)CCNC(=O)c1ccc2c(c1)NC(=O)CN2	-5%	-9%	2	-4%	.	26%[46.1 µM]
Nc1[nH]n2c(=O)c3c(nc2c1N=Nc1ccccc1)CCCC3	.	?	?	?	-6%[46.1 µM]	?
Cc1cc(=O)n2nc(N3CCC(C(=O)Nc4ccc(Br)c(C)c4)CC3)sc2n1	37%	12%	-13	-24%	-18%[46.1 µM]	19%[46.1 µM]
Cc1ccc2nc(C3CCCCC3)c(Cc3ccccc3)n2c1	-14%	-14%	-15	?	.	.
CC[N+](C)(C)c1ccc(/C=C/c2ccc3ccccc3n2)cc1	121%	148%	.	.	.	.
COc1ccc(C2CC(=O)Oc3c(C(CCN4CCCCC4)c4ccc(N(C)C)cc4)c(OC)cc(OC)c32)cc1 (centres undefined)	?	?	-60*	-20%	.	.
Cc1ccc(-n2nc3c(=O)n(C(C)C(=O)NCc4ccc(Cl)cc4)nc(C)c3c2C)cc1 (centres undefined)	.	.	-68*	?	.	.
Cc1cccc(OS(=O)(=O)NC(=O)OCC2CCCN3CCCCC23)c1 (centres undefined)	-9%	-11%	-14	32µM*	-20%[46.1 µM]	0%
COc1ccc(Nc2nnc(-c3ccc(C)cc3)c3ccccc23)cc1C(=O)N1CCCCC1	-30%	?	-73*	?	?	?
CC(C)c1nnc(NC(=O)CCS(=O)(=O)c2nc(-c3cccs3)cc(C(F)(F)F)n2)s1	.	.	43	14µM*	13µM*	?
O=C(COc1ccc(Cl)cc1)NNC(=O)c1ccccn1	-14%	-11%	16	-6%	-25%	-23%
O=C(Nc1ccc(N2CCCCC2)cc1)c1ccc(F)cc1	-13%	-5%	55	-17%	11µM*	?
C/C(=N\NC(=S)Nc1cc(S(=O)(=O)N2CCOCC2)ccc1Cl)c1ccc(N2CCOCC2)cc1	-9%[7.34 µM]	-1%[7.34 µM]	-18	-7%	.	.
O=[N+]([O-])c1ccc(Nc2c3ccccc3nc3ccccc23)cc1	?	?	-90*	-23%	?	-26%
N=c1n(CC(=O)c2ccc([N+](=O)[O-])cc2)c2ccccc2n1Cc1ccc(Cl)cc1	.	.	-13	-2%	.	.
COc1cccc(OCCn2cc(/C=N/NC(=O)c3ccncc3)c3ccccc32)c1	-24%	-19%	29	?	?	6%
SMILES	VACV mCherry inh	VACV Venus inh	HCMV inh	FMDV antiviral	MARV entry inh	LASV entry inh
Cc1c(Cl)cccc1N1C(=O)[C@@H]2[C@H](ON(c3ccccc3)[C@H]2c2cccnc2)C1=O	.	.	.	.	2%	.
COc1ccc2cc(C(=O)C3CCCN(C(=O)CSc4nnc(C)o4)C3)ccc2c1 (centres undefined)	i	-21%	-66*	-23%	?	-23%[46.1 µM]
O=C(NCc1ccccc1)N1CCOCC1	.	.	0	-5%	.	.
CC(=O)O[C@H]1C(=O)[C@@]2(C)[C@H]([C@H](OC(=O)c3ccccc3)[C@]3(O)C[C@H](OC(=O)[C@H](O)[C@@H](NC(=O)c4ccccc4)c4ccccc4)C(C)=C1C3(C)C)[C@]1(OC(C)=O)CO[C@@H]1C[C@@H]2O	?	?	-70*	?	?	.
O=C1NC(c2ccccn2)Nc2sc3c(c21)CCC3 (centres undefined)	-4%	-19%	-103*	37%	11%	2%
COc1ccc(CNC(=O)c2ccc3c(c2)N(Cc2c(F)cccc2Cl)C(=O)CS3)cc1	-18%	-14%	-31	-25%	11µM*	?
O=S1(=O)N[C@H](Cc2ccccc2)COc2cccc(N3CCCCC3)c21	.	.	-13	.	.	.
Cc1ccc(CN2CC=CCS2(=O)=O)cc1	.	.	-13	.	.	.
CCOc1ccc(OCCCC(=O)Nc2cc(Cl)ccc2-n2cncn2)cc1	.	.	-72*	?	.	.
COc1ccc(Cl)cc1NC(=O)CNC(c1ccccc1)c1ccccc1	-19%	-17%	17	-21%	?	2.5µM*
NC(=O)CC(NC(=O)Cc1ccc(Br)cc1)c1ccc(NCc2ccc(F)c(F)c2)c([N+](=O)[O-])c1 (centres undefined)	18µM*	?	?	-24%	.	.
Cc1ccc2cc(C#N)c(NCCNC(=S)NCCCN(C)C)nc2c1C	?	13µM*	-12	-22%	.	.
Oc1cccc2cccnc12	-15%	-12%	.	-7%	.	.
CCOc1ccc2nc(NC(=O)c3ccc(OC)c(S(=O)(=O)N4CCOCC4)c3)sc2c1	.	.	17	?	?	?
CCOC(CNc1ncnc2sc(-c3ccccc3)cc12)OCC	.	.	-72*	-22%	.	.
CN1/C(=C\C(=O)C(F)F)C(C)(C)c2ccccc21	.	-14%	10	?	3%	-2%
CC1CCC(C(C)C)C(OC(=O)COC(=O)c2cccn2C)C1 (centres undefined)	i	-12%	?	?	-29%[46.1 µM]	?
COC(=O)CC=C[C@@H](C)[C@@H](C=NO[C@H](C)c1cn([C@H](CO)Cc2ccccc2)nn1)NS(=O)(=O)c1ccc(C)cc1	.	.	.	.	22%[14.2 µM]	?
O=C(CSc1nc2ccccc2[nH]1)Nc1ccccc1N1CCOCC1	i	-21%	-6	?	8.9µM*	-19%
Cc1nonc1CC(=O)N1CCc2c([nH]c3ccccc23)C1c1ccccc1F (centres undefined)	-16%	-17%	38	12%	?	-13%
Oc1cc(NCc2ccc(F)cc2)cc2cccnc12	.	.	-93*	-2%	.	.
CCCOc1ccc(/C(O)=C2\C(=O)C(=O)N(CCN(C)C)[C@H]2c2ccncc2)cc1	.	.	.	.	20%	.
CCOC(=O)N1CCC(NC(=O)c2ccc3c(c2)N=C(CC)c2ccccc2S3)CC1	-17%[7.34 µM]	-9%[7.34 µM]	?	-30%	.	.
O=C(O)C1CCN(S(=O)(=O)c2ccc3[nH]ccc3c2)CC1	i	-6%	-20	0%	.	.
N#Cc1cc(NC(=O)c2ccc(Cl)cc2)ccc1Sc1ccccc1	?	?	-83*	-11%	.	.
COc1ccc(O)c(CN2CCCN(c3nc(C)c4cc(C)c(C)cc4n3)CC2)c1	-1%	-8%	.	5%	.	.
COc1ccc(/C=N/NC(=O)c2cccnc2)cc1COc1ccc([N+](=O)[O-])cc1	-19%	-27%	?	28µM*	?	?
